Data as given in PubChem BioAssay AID504675 (Southern Research Specialized Biocontainment Screening …, 2011).
Activity calls are given as the source filed them.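 How the source made its calls: active means compound blocking phage killing of bacteria by at least 30% at some tested dose; inactive means the rest.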

Assay: UTI89 protection from K1F phage killing – strain UTI89, C7 control, set 3, capsule biogenesis inhibitor project, dose response (AID 504675)
Conditions: E. coli UTI89 K1 capsule; OD600, at 100 µM (top of the series); inhibition of phage lysis: at the top concentration

Q: With `O=C(O)c1cc(-c2cccc(F)c2)nc2ccccc12` as the compound, how does the “inhibition of phage lysis” value read?
A: 1% (inactive)

Q: Which “inhibition of phage lysis” value does the source give for `O=C(O)c1cc(-c2ccc(F)cc2)nc2ccccc12` here?
A: 1% (inactive)

Q: Which “inhibition of phage lysis” value does the source give for `COc1cccc(-c2cc(C(=O)O)c3ccccc3n2)c1` here?
A: 1% (inactive)

Q: For `COc1ccc2nc(NC(=O)c3ccccc3)sc2c1`, which “inhibition of phage lysis” value is on record?
A: 1% (inactive)

Q: Which “inhibition of phage lysis” value does the source give for `N=c1n(CCN2CCCC2)c2ccccc2n1CC(O)c1ccc(Cl)c(Cl)c1` (centres undefined) here?
A: 1% (inactive)

Q: Which “inhibition of phage lysis” value does the source give for `COc1ccc2nc(NC(=O)c3ccc(F)cc3)sc2c1` here?
A: 1% (inactive)

Q: Which “inhibition of phage lysis” value does the source give for `COc1ccc2nc(NC(=O)c3ccccc3OC)sc2c1` here?
A: 1% (inactive)

Q: Which “inhibition of phage lysis” value does the source give for `COc1cccc(C(=O)Nc2nc3ccc(OC)cc3s2)c1` here?
A: 1% (inactive)

Q: Which “inhibition of phage lysis” value does the source give for `COc1ccc(C(=O)Nc2nc3ccc(OC)cc3s2)cc1` here?
A: 1% (inactive)
